# According to PubChem BioAssay (NCI):
# “And” between values parts separate entries of the source, which are not always exact repeats. Identical values can stand only once. This is part of a sample that, as a whole, favours compounds with a hit. Of some 79,000 tested, about 15% had one in any assay. A number with no mark means an inactive call. The source made the active and inactive calls. No stated cut-off is given here; in the data, active means growth inhibition above about 70%; inactive means the rest.
# Legend:
# [1] = NCI Yeast Anticancer Drug Screen. Data for the rad50 strain (AID 155);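 further: 0% = growth of vehicle-only cultures of the same strain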; settings: S. cerevisiae rad50 strain growth inhibition, active compounds read high; at 50.0 µM unless noted
# Procedure, shortened: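 Inhibition values express reduced yeast growth in compound-treated cultures relative to vehicle-treated controls.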
# [2] = NCI Yeast Anticancer Drug Screen. Data for the mec2-1 strain (AID 157); settings: S. cerevisiae mec2-1 strain, active compounds read high; at 50.0 µM unless noted
# Procedure, shortened: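 Using mec2-1 yeast: add compound, measure growth, express inhibition versus vehicle-treated cultures.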
# [3] = NCI Yeast Anticancer Drug Screen. Data for the sgs1 mgt1 strain (AID 161);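 further: 0% = growth of cultures given vehicle only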; settings: S. cerevisiae sgs1 mgt1 strain, active compounds read high; at 50.0 µM unless noted
# Procedure, shortened: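 Percent growth inhibition was derived by comparing compound-exposed mutant yeast with vehicle-exposed cultures. The strain carries alterations in DNA damage repair.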
# [4] = NCI Yeast Anticancer Drug Screen. Data for the cln2 rad14 strain (AID 165);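 further: 0% = growth equal to vehicle treated cultures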; settings: S. cerevisiae cln2 rad14 strain, active compounds read high; at 50.0 µM unless noted
# Procedure, shortened: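 Yeast strain cln2 rad14, bearing defects in cell cycle control and DNA repair, serves as the test system; values reflect growth inhibition compared with vehicle.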
# [5] = NCI Yeast Anticancer Drug Screen. Data for the bub3 strain (AID 167); settings: S. cerevisiae bub3 mutant strain, active compounds read high; at 50.0 µM unless noted
# Procedure, shortened: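 Steps: expose the mutant yeast strain to compound; grow alongside vehicle-treated cultures; measure growth; express inhibition against the vehicle cultures.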
# [6] = NCI Yeast Anticancer Drug Screen. Data for the mlh1 rad18 strain (AID 175); settings: S. cerevisiae mlh1 rad18 strain growth inhibition, active compounds read high; at 50.0 µM unless noted
# Procedure, shortened: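 Steps: expose repair-defective yeast to compound; measure growth; express inhibition against vehicle-treated controls.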
Structure (SMILES),growth inhibition [1],growth inhibition [2],growth inhibition [3],growth inhibition [4],growth inhibition [5],growth inhibition [6]
N#CNc1nc(N)c(-c2ccc(Cl)cc2)c(C(=O)Nc2nccs2)n1,-8.85%,-10.9%,3.25%,1.5%,-7.75%,-12.6%
OC(CN1CCCC2CCCCC21)c1cc2c(c3ccccc13)CCCC2 (configuration not stated),98.2% (active),96.7% (active),99.5% (active),93.7% (active),98.5% (active),99.5% (active)
CC(C)(C)C(C(=O)O)C(=O)O,11.2%,8%,0.45%,-7.4%,5.2%,13.6%
CCCNC(=O)Cn1c(-c2ccccc2)cc2ccccc21,13.4%,5.5%,16.7%,18.4%,27.9%,-52.8%
CC1CCC2(OC1)OC1CC3C4CC=C5CC(O)CCC5(C)C4CCC3(C)C1C2C (configuration not stated),21.8% and 13.3%,16.9% and -23.6%,-1.5% and 3.2%,-3.95% and 4%,1.35% and 14.8%,32.9% and 15.3%
O=C(O)c1ccccc1C(=O)Nn1cnnc1,-7.55%,1.15%,-25.9%,17.2%,-8.1%,-0.1%
C/C(CC1=CCCCC1)=N\NC(N)=O,-18.4%,-17.9%,-20.9%,-27.9%,-4.65%,-12.7%
